A short description of experiment [1]: reducers of endogenous Her2 protein level, primary screen, SKBR3 breast tumor cells, AlphaScreen, ATP viability (AID 461;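 active = Her2 level under about 52% in both replicate screens, with viability over 70% of control, limit read from the data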;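 as to Her2 level: lower value means less Her2 protein in the cells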;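 as to viability: percent of carrier control wells set as 100% viability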). The settings on record: 18-24 h, measured here: SKBR3 viability, ATP luminescence, at 10 µM.
In experiment [2] the target is Receptor tyrosine-protein kinase erbB-2 (Homo sapiens) (UniProt P04626). The description is as above. The settings on record: 18-24 h, at 10 µM, stronger effect = lower value.
Experiment [3] can be described thus: SK-BR-3 cell growth inhibitors, pilot screen, 24 h, human (AID 572;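 active = viability at or below 10% of carrier control in both of two separate runs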;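 also: compound exposure lasted between 18 and 24 h rather than exactly 24 h; 100% = carrier-treated control wells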). The settings on record: SK-BR-3 viability, CellTiter-Glo luminescence, at 10 µM, stronger effect = lower value.
Experiment [4] in a line: HUVEC growth inhibition – cell-based, human, primary screen (AID 575;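 active = viability at or below 30% in both replicate assays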;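 also: 100% = median of untreated cell wells with 0.1% DMSO on each plate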). The settings on record: HUVEC proliferation, CellTiter-Glo luminescence, 72 h; at 10 µM; stronger effect = lower value.
Experiment [5] can be described thus: growth inhibitors of H69AR lung tumor, primary screen, human, duplicate replicates (AID 580;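 active = viability at or under a set limit in both replicates, limit being median viability minus 3 SD, cut at about 48% in these data, passing the limit was not always enough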;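 also: 100% = mean luminescence of untreated wells and 0% = no signal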). The settings on record: H69AR lung tumor cells viability, ATP luminescence, 72 h; at 10 µM; stronger effect = lower value.
Experiment [6] is described as follows: reversal of MRP1-mediated doxorubicin resistance, pilot screen, H69AR cells, doxorubicin co-treatment (AID 601;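 active = viability loss from added drug above about 55%, and viability with drug at most 40%, in both replicates, limit read from the data, passing the limit was not always enough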). The settings on record: CellTiter-Glo, 72 h, at 10 µM; for differential viability (reversal): stronger effect = higher value.
Experiment [7] can be described thus: 384-well plate pilot, post-Golgi transport modulator project, inhibition of yeast transport mutant growth (AID 636; in the data active = inhibition above about 31%). The settings on record: absorbance 615 nm, about 18 h, stronger effect = higher value.
Experiment [8] in a line: growth suppression of yeast trafficking mutant, preliminary HTS, modulators of trafficking downstream of Golgi apparatus project, 1536-format plate, OD 615 nm (AID 637; in the data active = inhibition above about 30%). The settings on record: yeast transport mutant growth, absorbance 615 nm, 18 h; stronger effect = higher value.
A short description of experiment [9]: OD615 S. cerevisiae growth inhibition, permissive medium, pilot counter-assay, permissive growth control for S. cerevisiae lifespan shortening project (AID 705). The settings on record: OD615, 24 h, at 10 µM, stronger effect = higher value.
A short description of experiment [10]: Restrictive medium S. cerevisiae growth inhibition, OD615, pilot screen of yeast lifespan reduction project, restrictive growth control (AID 706;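 active = growth inhibition above a set limit, 3 SD over mean compound inhibition, in both replicates, cut at about 43% in these data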;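 also: modified DeaD lifespan yeast strain shifted to restrictive glucose medium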). The settings on record: OD615, 48 h, at 10 µM, stronger effect = higher value.
Experiment [11] can be described thus: viability gain of MRP-1-high H69AR cells under doxorubicin, pilot screen, MRP-1 activator project, CellTiter-Glo, duplicate (AID 807;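 active = viability increase at or above a cutoff of the median across tested compounds plus 3 SD, cut at about 8.5% in these data, passing the limit was not always enough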;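 also: compound pretreatment 18-22 h then 72 h combined with doxorubicin; 0% = doxorubicin alone and 100% = vehicle without doxorubicin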). The settings on record: H69AR viability with doxorubicin, CellTiter-Glo luminescence; at 10 µM; stronger effect = higher value.
A short description of experiment [12]: growth suppression of beta-catenin knockout HCT116, pilot screen, human colon tumor cells (AID 823;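 active = cell viability at or below a set limit in both duplicate runs, the limit being the all-compound median minus 4 SD, cut at about 23% in these data, passing the limit was not always enough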;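 also: 0% = wells killed by 20 µM Hyamine and 100% = untreated DMSO cell wells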). The settings on record: CellTiter-Glo, 60 h, at 10 µM, stronger effect = lower value.
A short description of experiment [13]: growth suppression of PTEN-deleted HCT116, pilot screen, cell-based, HCT116 clonal line, CellTiter-Glo (AID 824;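 active = viability at or below 27.92% in each of two runs, the all-compound median minus 4 SD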;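 also: 0% = 20 µM Hyamine control and 100% = vehicle cell control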). The settings on record: 60 h, at 10 µM, stronger effect = lower value.
Experiment [14] can be described thus: inhibitors of the yeast RAM network, pilot screen, dse1pr::URA3 reporter, 5-FOA selection (AID 869;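 active = inhibition over a set limit, the all-compound mean plus 3 SD, in both replicate runs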;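 also: 0% = DMSO wells with no growth and 100% = 10 µM 1-NA-PP1 with full growth; RAM network block rescues cells from 5-FOA so hits raise OD615 growth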). The settings on record: S. cerevisiae dse1pr::URA3 5-FOA growth, OD615, 2 d; at 10 µM; stronger effect = higher value; strain carries analog-sensitive mutant Cbk1 kinase.
A short description of experiment [15]: RAM signaling pathway blockade in yeast – S. cerevisiae, Pdr1DBD-CYC8 efflux-inhibited sensitized strain, primary screen (AID 1298;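 active = RAM network inhibition above 8.4% in each of two replicates, 3 SD over the compound average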;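 also: 0% = DMSO untreated cells without growth and 100% = 10 µM 1-NA-PP1 full growth; higher means more yeast growth rescued from 5-FOA killing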). The settings on record: S. cerevisiae cbk1-as DSE1-URA3 strain, 5-FOA growth OD615, 2 d; at 50 µM; stronger effect = higher value.
The mark [16] stands for this setting: H69AR cells + 2 uM doxorubicin, measured here: viability with 2 uM doxorubicin, stronger effect = lower value.
Where [17] appears, read: H69AR cells, compound alone cytotoxicity.

Results filed as inconclusive are left out. Active and inactive are the calls of the source.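 The calls were made as follows, unless noted: active = growth inhibition above 25% in both replicates, a cutoff set 3 SD above the mean; inconclusive = above 25% in only one replicate; inactive = the rest.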

Sequence of Receptor tyrosine-protein kinase erbB-2 (Homo sapiens) (P04626 whole entry, looked up): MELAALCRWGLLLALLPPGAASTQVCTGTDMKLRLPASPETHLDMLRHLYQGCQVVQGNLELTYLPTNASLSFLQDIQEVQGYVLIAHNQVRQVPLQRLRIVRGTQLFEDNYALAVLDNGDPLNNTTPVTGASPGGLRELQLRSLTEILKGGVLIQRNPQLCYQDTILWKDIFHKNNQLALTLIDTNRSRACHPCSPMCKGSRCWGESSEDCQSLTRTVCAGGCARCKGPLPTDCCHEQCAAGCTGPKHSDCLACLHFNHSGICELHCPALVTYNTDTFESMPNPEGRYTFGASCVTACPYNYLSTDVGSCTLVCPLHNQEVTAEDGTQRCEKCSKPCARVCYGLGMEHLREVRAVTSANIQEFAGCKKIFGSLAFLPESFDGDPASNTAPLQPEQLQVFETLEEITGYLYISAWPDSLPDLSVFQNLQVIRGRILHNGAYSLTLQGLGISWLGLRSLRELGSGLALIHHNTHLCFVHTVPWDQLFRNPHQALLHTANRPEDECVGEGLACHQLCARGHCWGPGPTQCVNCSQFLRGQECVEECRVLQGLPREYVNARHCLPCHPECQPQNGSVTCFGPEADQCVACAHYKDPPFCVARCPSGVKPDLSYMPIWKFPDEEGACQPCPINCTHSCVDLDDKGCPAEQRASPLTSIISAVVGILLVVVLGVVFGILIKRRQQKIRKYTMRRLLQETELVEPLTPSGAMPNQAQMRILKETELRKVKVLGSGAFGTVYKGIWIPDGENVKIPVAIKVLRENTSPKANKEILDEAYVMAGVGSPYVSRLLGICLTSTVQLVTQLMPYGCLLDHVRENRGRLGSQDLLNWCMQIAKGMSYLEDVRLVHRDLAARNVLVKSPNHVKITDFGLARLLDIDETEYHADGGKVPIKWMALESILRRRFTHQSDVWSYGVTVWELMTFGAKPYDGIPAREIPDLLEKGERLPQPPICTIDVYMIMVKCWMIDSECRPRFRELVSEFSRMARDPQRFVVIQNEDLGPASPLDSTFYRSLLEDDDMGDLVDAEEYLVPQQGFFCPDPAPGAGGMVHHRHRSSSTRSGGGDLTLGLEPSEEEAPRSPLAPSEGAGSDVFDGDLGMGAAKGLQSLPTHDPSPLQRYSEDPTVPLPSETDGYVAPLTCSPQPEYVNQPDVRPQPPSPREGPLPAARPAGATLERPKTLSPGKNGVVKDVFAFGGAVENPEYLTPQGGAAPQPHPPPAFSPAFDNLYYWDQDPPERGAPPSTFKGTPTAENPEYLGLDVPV

As for `COc1ccc(S(=O)(=O)N(C)C2CCN(C)CC2)cc1`, the viability is 108% in experiment [1]; 108% (inactive) in experiment [3]; 93.2% (inactive) in [4]; 93.4% (inactive) in experiment [5]; 82.3% in experiment [6] (setting [16]); 93.4% in experiment [6] (setting [17]). Further, the viability in [12] was 100% (inactive); in experiment [13], 96.9% (inactive). In addition, the Her2 level in [2] was 98% (inactive). The differential viability (reversal) in experiment [6] (H69AR cells + 2 uM doxorubicin) was 11.1% (inactive). Also, the inhibition in experiment [7] was -4.8% (inactive); in [8], -2% (inactive); in experiment [14] it was 0.835% (inactive). Also, the growth inhibition was -6.05% (inactive) in experiment [9] and -10.2% (inactive) in [10]. The viability increase in experiment [11] was -3.82% (inactive). Moreover, the RAM network inhibition in experiment [15] is 5.99% (inactive).

As for `Clc1cccc(N2CCN(Cc3nc(-c4ccccc4)no3)CC2)c1`, the viability in experiment [1] was 90.5%; in [3] it was 90.5% (inactive); in experiment [4], 109% (inactive); in experiment [5], 91.3% (inactive); in experiment [6] (setting [16]), 95.4%; in experiment [6] (setting [17]), 91.3%. The viability is 91.5% (inactive) in experiment [12] and 90% (inactive) in experiment [13]. The Her2 level in [2] was 96% (inactive). Further, the differential viability (reversal) in experiment [6] (H69AR cells + 2 uM doxorubicin) was -4.04% (inactive). For the same compound, the inhibition in experiment [7] was 0.53% (inactive); in experiment [8] it was -6.5% (inactive); in experiment [14], -1.2% (inactive). Further, the growth inhibition in experiment [9] is 3.02% (inactive); in [10], 0.865% (inactive). The viability increase in experiment [11] was -2.61% (inactive). For the same compound, the RAM network inhibition in experiment [15] is 4.99% (inactive).

With `CCCCOC(=O)c1[nH]c2c(c1C)C(=O)CC(c1cc(OC)c(OC)c(OC)c1)C2` (configuration not stated), the viability is 89% in experiment [1]; 89% (inactive) in [3]; 77.4% (inactive) in experiment [4]; 72.4% (inactive) in experiment [5]; 71.5% in experiment [6] (setting [16]); 72.4% in [6] (setting [17]). In experiment [13], the viability was 56.6% (inactive). In [2], the Her2 level is 74.5% (inactive). In addition, the differential viability (reversal) in experiment [6] (H69AR cells + 2 uM doxorubicin) is 0.9% (inactive). The inhibition is 0.38% (inactive) in experiment [7], -3.33% (inactive) in experiment [8] and 1.75% (inactive) in [14]. Also, the growth inhibition in [9] is -13% (inactive); in [10], -18.8% (inactive). Moreover, in [11], the viability increase was 1.17% (inactive). For the same compound, the RAM network inhibition in experiment [15] was 3.15% (inactive).

Consider `COc1cccc(CNC(=O)CCS(=O)(=O)c2cccc3nsnc23)c1`, for which the viability in [1] was 106%; in experiment [3] it was 106% (inactive); in [4] it was 105% (inactive); in [5], 89.6% (inactive); in experiment [6] (setting [16]) it was 96.6%; in [6] (setting [17]) it was 89.6%. Further, in [13], the viability was 97.1% (inactive). Besides, in experiment [2], the Her2 level was 91% (inactive). In addition, the differential viability (reversal) in [6] (H69AR cells + 2 uM doxorubicin) is -6.93% (inactive). The results for the inhibition in experiment [7], in experiment [8] and in experiment [14] were -7.67% (inactive), 0.95% (inactive) and 1.32% (inactive), respectively. In addition, the figures for the growth inhibition in experiment [9] and in experiment [10] were -8.72% (inactive) and -10.3% (inactive), respectively. Moreover, the viability increase in experiment [11] was -2.45% (inactive). In addition, the RAM network inhibition in experiment [15] was 0.77% (inactive).

Turning to `CCOCCCNC(=O)C(c1ccc(C)cc1)N(Cc1ccc2c(c1)OCO2)C(=O)c1cnccn1` (configuration not stated), the viability in [1] was 98%; in experiment [3], 98% (inactive); in experiment [4], 103% (inactive); in experiment [5], 98.7% (inactive); in experiment [6] (setting [16]) it was 98.9%; in [6] (setting [17]), 98.7%. Also, the viability in experiment [12] is 93.8% (inactive). In addition, in [2], the Her2 level is 102% (inactive). Further, the differential viability (reversal) in experiment [6] (H69AR cells + 2 uM doxorubicin) is -0.27% (inactive). The inhibition is -5.34% (inactive) in experiment [7], 2.38% (inactive) in experiment [8] and 1.83% (inactive) in experiment [14]. Also, the growth inhibition was -5.46% (inactive) in experiment [9] and 3.09% (inactive) in experiment [10]. Also, the viability increase in experiment [11] was -2.67% (inactive). For the same compound, in experiment [15], the RAM network inhibition is 5.34% (inactive).

`CC(O)CN1C(=O)C(CC(=O)Nc2ccc(Cl)cc2)SC1=Nc1ccccc1` (configuration not stated): the viability in experiment [1] is 97%; in [3], 97% (inactive); in experiment [4] it was 57% (inactive); in [5], 66.4% (inactive); in [6] (setting [16]), 76.6%; in experiment [6] (setting [17]), 66.4%. Further, the viability in experiment [13] was 59.2% (inactive). Besides, the Her2 level in experiment [2] is 101% (inactive). Also, the differential viability (reversal) in experiment [6] (H69AR cells + 2 uM doxorubicin) is -10.2% (inactive). Besides, the inhibition is -6.99% (inactive) in [7], -7.94% (inactive) in experiment [8] and 2.45% (inactive) in experiment [14]. The growth inhibition in [9] was -9.07% (inactive); in experiment [10], -7.22% (inactive). The viability increase in experiment [11] was -3.6% (inactive). For the same compound, in experiment [15], the RAM network inhibition is 6.03% (inactive).

Consider `Cc1cc(C)c2c(=O)n(CC(=O)N3CCC(Cc4ccccc4)CC3)sc2n1`, for which the viability in experiment [1] is 108%; in experiment [3], 108% (inactive); in [4], 77% (inactive); in [5] it was 3.96% (active); in experiment [6] (setting [16]) it was 10.3%; in [6] (setting [17]), 3.96%. For the same compound, the viability in experiment [13] was 68.7% (inactive). Also, the Her2 level in [2] was 84% (inactive). In addition, in experiment [6] (H69AR cells + 2 uM doxorubicin), the differential viability (reversal) was -6.3% (inactive). Besides, the inhibition was -6.53% (inactive) in experiment [7], -2.17% (inactive) in experiment [8] and 1.6% (inactive) in [14]. For the same compound, the growth inhibition in experiment [9] was 73% (active); in experiment [10], 89.2% (active). Besides, the viability increase in experiment [11] is -6.66% (inactive). For the same compound, the RAM network inhibition in experiment [15] was 3.67% (inactive).

Turning to `Cc1noc(C)c1CSc1ccccc1C(=O)N1CCN(c2ccccc2)CC1`, the viability in experiment [1] is 87%; in [3], 87% (inactive); in [4], 97.8% (inactive); in [5] it was 82% (inactive); in experiment [6] (setting [16]), 88.2%; in [6] (setting [17]), 82%. Also, the viability in [13] is 72.3% (inactive). The Her2 level in experiment [2] is 86% (inactive). Further, the differential viability (reversal) in experiment [6] (H69AR cells + 2 uM doxorubicin) was -6.2% (inactive). The inhibition in [7] was -4.46% (inactive); in experiment [8], 5.57% (inactive); in [14] it was 3.5% (inactive). In addition, the growth inhibition in experiment [9] is -11.9% (inactive); in experiment [10], -20% (inactive). The viability increase in experiment [11] is -2.25% (inactive). In experiment [15], the RAM network inhibition was 4.4% (inactive).

Turning to `N#Cc1c2n(c(=O)[nH]c1=O)CCCCC2`, the viability in experiment [1] was 112%; in experiment [3] it was 112% (inactive); in [4], 96.2% (inactive); in experiment [5], 103% (inactive); in [6] (setting [16]), 99.7%; in experiment [6] (setting [17]), 103%. The viability in experiment [12] is 99.5% (inactive). Besides, in experiment [2], the Her2 level is 92% (inactive). In addition, in experiment [6] (H69AR cells + 2 uM doxorubicin), the differential viability (reversal) was 3.5% (inactive). Moreover, the inhibition is -2.6% (inactive) in experiment [7], -7.46% (inactive) in experiment [8] and -0.04% (inactive) in [14]. For the same compound, the growth inhibition in experiment [9] was -9.79% (inactive); in experiment [10], 1.1% (inactive). For the same compound, the viability increase in experiment [11] was 1.19% (inactive). For the same compound, the RAM network inhibition in [15] was 6.34% (inactive).

As for `CCOC(=O)c1[nH]c(C)c(C(=O)Nc2ccc(C)cc2C)c1C`, the viability in experiment [1] was 91.5%; in [3], 91.5% (inactive); in experiment [4], 54.8% (inactive); in experiment [5] it was 22.2% (active); in experiment [6] (setting [16]), 50.7%; in experiment [6] (setting [17]), 22.2%. Moreover, the viability in [13] was 32.8% (inactive). In experiment [2], the Her2 level is 92% (inactive). Besides, the differential viability (reversal) in experiment [6] (H69AR cells + 2 uM doxorubicin) is -28.5% (inactive). Besides, the inhibition is -3.72% (inactive) in experiment [7], -3.5% (inactive) in experiment [8] and 1.79% (inactive) in experiment [14]. Further, the growth inhibition was -12.6% (inactive) in experiment [9] and -5.29% (inactive) in experiment [10]. Further, the viability increase in experiment [11] is -6.07% (inactive). Further, the RAM network inhibition in [15] was 0.04% (inactive).

For the origin of these results see PubChem BioAssay.
